From PubChem
This excerpt belongs to a sample that is enriched for hits.
RE007 growth inh – less growth of the S. pombe RE007 Vpr strain; Potency, µM (highest dose often 92.2 µM), usual class: inhibitors; S. pombe RE007 Vpr strain, BacTiter-Glo ATP luminescence, 24 h; 360,000 compounds, 0.21% hits; active = well fitted falling curve with a large enough effect; inconclusive = small, poorly fitted or top-dose-only effect; inactive = no such curve, though single readings can be large or run the other way; also: nearly all actives have a fitted effect of over 50% in size
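Fission yeast RE007 carrying one integrated HIV-1 vpr copy, seeded at OD 0.01 in PMG+AL medium with 23 nL pinned compound. Grown 24 h at 30 degrees; viability read by BacTiter-Glo luminescence after 5 min.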
LmPK inh – LmPK (Leishmania mexicana) enzyme inhibition. Potency, µM (titrated, usually from 57.5 µM), hits mostly inhibitors. 290,000 compounds, 0.37% hits. AID 1721. Q27686. purified LmPK, Kinase-Glo ATP luminescence, 1 h
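Screened at intermediate enzyme activity to detect both inhibitors and activators: LmPK at 0.1 nM, with a 0.5 nM enzyme column as activation reference. PEP 0.5 mM, ADP 0.1 mM; ATP detected by luminescence after 1 h.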
Cycloheximide cs – affects cycloheximide protein synthesis inhibition readout, counter-screen | cell reporter, cycloheximide protein synthesis inhibition counterscreen | max response, % | 300,000 compounds, 12% hits | AID 2314; in the data active = max response mostly above about 13%, no sharp cut-off; inactive = mostly below about 14%; also: read at 38.3 µM for the half of the compounds with a filed dose
FBPA Giardia inh – Giardia lamblia aldolase inhibition; A8B2U2; AID 2451; purified Giardia FBPA; 290,000 compounds, 0.71% hits; Potency, µM (top dose mostly 59.6 µM), most hits filed as inhibitors; also: nearly all actives have a fitted effect of over 55% in size
Target sequence (A8B2U2 whole entry, looked up): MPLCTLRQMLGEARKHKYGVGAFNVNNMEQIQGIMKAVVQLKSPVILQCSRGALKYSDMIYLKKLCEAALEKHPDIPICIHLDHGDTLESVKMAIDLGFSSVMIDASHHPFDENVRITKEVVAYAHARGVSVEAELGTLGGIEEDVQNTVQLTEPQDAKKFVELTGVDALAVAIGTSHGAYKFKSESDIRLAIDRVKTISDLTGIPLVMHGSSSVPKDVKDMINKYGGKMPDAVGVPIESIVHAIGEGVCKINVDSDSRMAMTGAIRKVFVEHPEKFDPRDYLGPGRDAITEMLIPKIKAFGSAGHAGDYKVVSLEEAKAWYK
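40 nM FBPA preincubated 10 min at RT with compound (up to 57.5 uM final), then substrate plus GAPDH/TPI/NAD/arsenate coupling and diaphorase/resazurin added. Fluorescence read after 20 min at RT, 525/598 nm.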
TbPYK inhibitor – blocks Trypanosoma brucei pyruvate kinase | AID 624173 | Potency, µM (series often up to 76.8 µM), hits mostly inhibitors | TbPYK enzyme, Kinase-Glo Plus ATP luminescence, 45 min | Q57TT1 | 410,000 compounds, 0.12% hits; also: nearly all actives have a fitted effect of over 50% in size
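Enzyme and substrate buffer are dispensed first and compound is pin-transferred. ADP at 130 uM final then starts the reaction, which runs 45 min at room temperature. Detection reagent is added for 10 min before luminescence is imaged.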
Shiga toxin inh – blocks Shiga toxin action in Vero cells; Vero cells, Shiga toxin protein synthesis inhibition reporter; 290,000 compounds, 9.2% hits; inhibition, % at 38.7 µM; in the data active = inhibition mostly above about 28%, no sharp cut-off; inactive = mostly below about 43%
A number is an active result; . = inactive; ? = inconclusive; / = no result given; + = active, no number; [ ] = dose if it differs, or a comment. Unless noted, calls follow the shape of the dose curve; as a rule, active = well fitted curve in the direction sought with a large enough effect; inconclusive = small, poorly fitted or top-dose-only effect, or another doubt; inactive = no such curve, though single readings can be large; an effect the other way counts as inactive or inconclusive.

SMILES	RE007 growth inh	LmPK inh	Cycloheximide cs	FBPA Giardia inh	TbPYK inhibitor	Shiga toxin inh
Cc1ccc(C(=O)N/C(=C\c2cccc([N+](=O)[O-])c2)C(=O)NC(Cc2ccccc2)C(=O)O)cc1 (configuration not stated)	.	.	.	/	.	.
COC(=O)CCC(=O)Nc1ccc(N=Nc2ccccc2)cc1	.	.	39.0	.	.	64.1
COc1ccc(Cn2c(CO)cnc2SCc2ccc(C)cc2)cc1	/	/	/	/	.	/
CCOC(=O)[C@]12Cc3ccc(C)cc3[C@H]1N(C1CCCCC1)C(=O)c1cc(OC)ccc12	16µM	/	/	/	.	/
CC(=O)N(Cc1cccnc1)Cc1cc2ccccc2[nH]c1=O	.	.	.	.	.	.
CC(C)c1ccc(Nc2c(-c3ccccn3)nc3ccccn23)cc1	/	/	/	/	.	/
C[C@H](NC(=O)N1CCc2nc(-c3ccccc3)c3c(c2C1)CO[C@@H](C)C3)c1ccccc1	/	.[11.5 µM]	/	.[12.9 µM]	/	/
CNc1ccccc(-c2ccc3ccccc3n2)c1=O	.	.	59	?	.	52
Brc1ccc(-c2csc(N/N=C/c3ccco3)n2)cc1	.	.	40	.	.	71
CCN1/C(=C2\C(=O)N(C)C(=S)N2c2ccccc2)C=Cc2ccccc21	.	18µM	.	.	?	.
COC(=O)C1=C(C)N(Cc2ccccc2)C(=NCCCCO)N[C@H]1CCc1ccccc1	.	.	.	.	.	.
Nc1nc2ccc(Cl)cc2[nH]1	.	/	/	/	.	/
Cc1ccc(S(=O)(=O)N2Cc3ccccc3CC2C(=O)Nc2ccc3c(c2)OCO3)cc1 (configuration not stated)	.	.	30	.	.	60
CC(C)Oc1ccc(CNC(=O)CCn2c(=O)c3cccn3c3ccc(F)cc32)cc1	/	/	/	/	.	/
O=C(OCc1nnc(-c2ccccc2)o1)c1cc(Cl)ccc1[N+](=O)[O-]	.	.	31.2	.	.	.
Cc1ccccc1-c1ccc(CN2CCN(C)C(CCO)C2)cc1 (configuration not stated)	.	.	11	.	.	19
COc1ccc(C(=O)N2CCCN(C)CC2)cc1S(=O)(=O)N1CCCc2ccccc21	.	.	26	.	.	51
O=C(Nc1ccc(COc2ccccc2)cc1)Oc1ccccc1N1CCOCC1	.	.	17	.	.	.
Cc1cc(C(=O)CN2CCN(CC(=O)Nc3ccc(F)cc3)CC2)c(C)n1C1CC1	.	/	/	/	.	/
CCN1CCN(C(=S)c2ccc(Cl)cc2)CC1	.	.	.	4µM	?	.
O=C(/C=C\NCC(=O)c1ccccc1)c1ccc(F)cc1	.	.	28.3	.	.	.
CC(=O)CSc1ncnc2c1oc1ccccc12	.	.	12	.	.	.
CCc1ncc(CN2CCC(C(=O)Nc3cccc(-c4cscn4)c3)CC2)cn1	.	.	.	.	.	.
CC(=O)NC12CC3CC(C1)CC(C(=O)N1CCN(S(=O)(=O)c4ccc(C(C)C)cc4)CC1)(C3)C2	.	/	/	/	.	/
COC(=O)c1cccc(NC(=O)c2cc(OC)c(OC)c(OC)c2Br)c1	.	.	.	.	.	.
SMILES	RE007 growth inh	LmPK inh	Cycloheximide cs	FBPA Giardia inh	TbPYK inhibitor	Shiga toxin inh
COc1ccccc1NC(=O)CSc1nc(SC)ns1	.	.	.	.	.	.
O=C(Nc1ccncc1)Nc1ccccc1Cl	.	.	24	/	.	49
CC(=O)c1ccccc1NC(=O)COC(=O)c1cc2ccccc2[nH]1	.	/	/	/	.	/
C/C(=N\NC(=S)Nc1ccc(C)c(C)c1)c1ccc(N2CCOCC2)cc1	.	.	23	.	.	24
Cc1ccc(C(=O)N/C(=C\c2ccc3c(c2)OCO3)C(=O)Nc2ccc(C(=O)O)cc2)cc1	.	.	.	.	.	39
CCOc1ccccc1NS(=O)(=O)c1cn(C)c(=O)n(C)c1=O	.	.	.	.	.	.
O=C(NCc1ccc(Cl)s1)c1cc(COc2c(F)cccc2F)on1	.	.	.	.	.	.
CC(=O)Nc1ccc(NC(=S)NC(=O)c2cc3ccccc3o2)cc1	.	.	.	.	.	.
O=C(Nc1cc2nn(-c3ccccc3)nc2cc1Cl)c1ccco1	.	.	21	.	.	47
Cc1ccc(NCc2ccccc2O)cc1C	.	.	33	.	.	102
CCn1c(=O)n(CC)c2cc(N3CCCC3)c(NC(=O)c3ccc(C)c([N+](=O)[O-])c3)cc21	.	.	.	.	.	.
CCC(C)(C(=O)Nc1ccc(OC)cc1)N(C)C(=O)Cn1nnnc1N (configuration not stated)	.	.	.	.	.	.
O=C(Cn1cc(C(F)(F)F)cc(Cl)c1=O)NCc1ccc(F)cc1	.	.	.	.	.	87
CSc1ccccc1NC(=O)c1ccc(N2CC3CC(C2)c2cccc(=O)n2C3)c(NC(=O)c2cccnc2)c1 (configuration not stated)	.	.	.	.	.	.
O=C1/C(=C/C=C/c2ccccc2)Oc2c1ccc(O)c2CN1CCN(CCO)CC1	.	.	.	.	.	.
O=C(CCSc1ccccn1)Nc1ccc(Br)cc1	.	.	49	.	.	101
FC(F)(F)c1ccc2c(c1)nc1n2CCCC1	.	.	21.5	.	.	.
NC1=NC2(CCCCC2)n2c(nc3ccccc32)N1	.	.	.	?	.	.
COc1ccc(S(=O)(=O)NCCS(=O)(=O)N2CCN(c3ccccc3)CC2)cc1C	/	/	/	/	.	/
CCc1ccc(S(=O)(=O)c2nnn3c2nc(Nc2ccc(F)cc2)c2cc(Cl)ccc23)cc1	/	/	/	/	.	/
O=C(Nc1nccs1)c1ccc(COc2ccc(Cl)cc2)o1	.	.	30	.	.	55
COc1ccc(Nc2ncc(C(=O)N3CCN(c4cccc(Cl)c4)CC3)c3ccccc23)cc1	/	/	/	/	.	/
COc1ccc(/C=N/NC(=O)c2cnccn2)cc1O	.	.	65	.	.	38
Cc1ccc(/C=N/NC(=O)c2cccs2)o1	.	.	40	.	.	162
O=S(=O)(c1ccc(Br)cc1)c1nnn2c1nc(NCc1cccs1)c1sccc12	/	/	/	/	.	/
SMILES	RE007 growth inh	LmPK inh	Cycloheximide cs	FBPA Giardia inh	TbPYK inhibitor	Shiga toxin inh
O=C(Nc1cccc(F)c1)N1CCC2(CC1)CCN(C(=O)c1cnccn1)CC2	/	/	/	.	.	/
CCOc1ccccc1-c1nnc(CS(=O)(=O)c2ccccc2)o1	.	.	.	.	.	.
CNC(C)C#Cc1ccc2sc3cccc(OC)c3c(=O)c2c1 (configuration not stated)	?	.	12	.	.	19
CCc1ccc(N=c2c([N+](=O)[O-])nn(-c3ccc4c(c3)OCCO4)n2O)cc1	.	.	34	.	.	46
c1c2c(cc3sc(N4CCOCC4)nc13)OCO2	?	16µM	43	.[12.9 µM]	?	56
COc1ccc(CNC(=O)c2noc3c2CCCC3)cc1	?	.	28.2	.	.	113.6
CC(=O)c1ccc(N2CCN(C(=O)c3cc4c(s3)-c3ccccc3OC4)CC2)cc1	/	/	/	/	.	/
Cc1ccc(CNC(=O)CN(c2cc(C)cc(C)c2)S(=O)(=O)c2c(C)noc2C)cc1	/	/	/	/	.	/
COc1cc(C2Nc3ccccc3C(=O)N2c2ccccc2)c(Br)cc1OCC(=O)O (configuration not stated)	/	.	.	.	.	24
